Drawing on PubChem BioAssay AID376 (PDSP, 2006), this text covers hERG blockade for 63 compounds.

About 250 (12%) of roughly 2,000 compounds were called active. No stated cut-off is given here; in the data, active means hERG blockade below about -20% or above about 20%; inactive means in between. The sample as a whole holds a higher share of actives than the screen did.

Voltage-gated inwardly rectifying potassium channel KCNH2 (Homo sapiens), sequence (Q12809 whole entry, looked up): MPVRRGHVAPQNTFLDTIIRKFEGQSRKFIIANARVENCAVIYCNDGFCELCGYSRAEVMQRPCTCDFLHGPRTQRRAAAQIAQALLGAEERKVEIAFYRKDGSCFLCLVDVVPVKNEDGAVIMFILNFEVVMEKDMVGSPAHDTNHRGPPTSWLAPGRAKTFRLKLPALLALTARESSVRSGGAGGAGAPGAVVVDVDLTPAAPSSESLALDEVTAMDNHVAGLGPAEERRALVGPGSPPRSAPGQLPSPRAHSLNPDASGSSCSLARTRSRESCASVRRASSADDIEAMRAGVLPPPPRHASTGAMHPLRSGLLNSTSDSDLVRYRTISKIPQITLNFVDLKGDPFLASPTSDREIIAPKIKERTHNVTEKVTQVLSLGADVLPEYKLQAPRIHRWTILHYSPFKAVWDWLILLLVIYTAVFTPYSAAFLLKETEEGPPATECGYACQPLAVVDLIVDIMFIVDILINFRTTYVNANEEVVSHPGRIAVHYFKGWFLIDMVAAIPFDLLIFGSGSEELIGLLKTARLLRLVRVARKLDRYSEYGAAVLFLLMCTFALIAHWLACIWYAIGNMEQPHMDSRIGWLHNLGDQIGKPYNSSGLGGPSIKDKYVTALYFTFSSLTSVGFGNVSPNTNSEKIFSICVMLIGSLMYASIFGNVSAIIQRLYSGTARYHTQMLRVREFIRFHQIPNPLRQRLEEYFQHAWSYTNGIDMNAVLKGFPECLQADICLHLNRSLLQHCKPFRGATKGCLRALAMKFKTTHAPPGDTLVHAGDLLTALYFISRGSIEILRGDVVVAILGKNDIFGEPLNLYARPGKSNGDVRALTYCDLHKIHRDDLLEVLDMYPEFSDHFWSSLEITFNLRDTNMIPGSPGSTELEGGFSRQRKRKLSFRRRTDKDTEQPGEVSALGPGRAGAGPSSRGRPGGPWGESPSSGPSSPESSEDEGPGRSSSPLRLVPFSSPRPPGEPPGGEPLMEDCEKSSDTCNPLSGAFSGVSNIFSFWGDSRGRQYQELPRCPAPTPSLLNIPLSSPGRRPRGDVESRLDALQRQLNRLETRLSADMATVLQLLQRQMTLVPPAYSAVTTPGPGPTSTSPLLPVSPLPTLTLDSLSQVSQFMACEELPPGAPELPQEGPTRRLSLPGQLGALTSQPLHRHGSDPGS

This assay concerns the target Voltage-gated inwardly rectifying potassium channel KCNH2 (Homo sapiens) (UniProt Q12809). The assay can be described thus: modulators of KCNH2 ion channel function, cellular (AID 376).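 Further: 0% = buffer alone and 100% = reference blocker.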 To be noted: hERG-expressing cells, channel activity single-concentration screen; concentration not given here. For orientation: The hERG channel carries a current that helps repolarise heart muscle cells.
For the compound `CC(C)(CN)CN`, the hERG blockade is -12.2% (inactive).

As for `CCOC(=O)C(O)Cc1cnc2ccccc2n1` (stereo not drawn), the hERG blockade was 19.4% (inactive).

As to `CC(CCc1nc2ccccc2s1)(c1ccc(O)cc1)c1ccc(O)cc1`, the hERG blockade was 24% (active).

`O=C(O)CC1(CC(=O)O)Nc2ccccc2SC1=O`: the hERG blockade was -18.2% (inactive).

In the case of `O=C(O)CN(CC(=O)O)c1ccccc1`, the hERG blockade was -27.7% (active).

As to `Clc1ccc(CSCc2ccc(Cl)cc2Cl)c(Cl)c1`, the hERG blockade was 5.81% (inactive).

In the case of `O=C1c2ccccc2C(=O)c2c(Nc3cc4c5c(ccc6c7ccc8c9c(cc(Nc%10cccc%11c%10C(=O)c%10ccccc%10C%11=O)c(c3c56)c97)-c3ccccc3C8=O)C(=O)c3ccccc3-4)cccc21`, the hERG blockade is 34.1% (active).

For `O=C(O)CC(=Cc1ccccc1)C(=O)O`, the hERG blockade is -18.3% (inactive).

`O=[N+]([O-])c1cc(Cc2cc([N+](=O)[O-])c3cccnc3c2O)c(O)c2ncccc12`: the hERG blockade was -5.37% (inactive).

Turning to `O=C(O)CSc1ccccc1C(=O)O`, the hERG blockade is -2.77% (inactive).

Consider `c1ccc(-c2ccc(-c3ccc(C4=NCCN4)cc3)o2)cc1`, for which the hERG blockade was 134% (active).

`Nc1nc(SCc2ccccc2Cl)cc(C(=O)O)n1`: the hERG blockade was -7.45% (inactive).

Regarding `CC1(C)OCC(C2OC(On3nnc4ccc(Cl)cc43)C3OC(C)(C)OC23)O1` (stereo not drawn), the hERG blockade was 12.7% (inactive).

Turning to `O=C(O)CC(Cc1ccc2c(c1)OCO2)C(=O)O` (stereo not drawn), the hERG blockade was 6.12% (inactive).

As to `O=C(O)c1ccc(C(=O)O)c(C(=O)Nc2ccc3c(c2)Cc2ccccc2-3)c1`, the hERG blockade was -3.35% (inactive).

Consider `O=C(O)C(=Cc1ccnc2ccccc12)C(=O)O`, for which the hERG blockade was 3.04% (inactive).

`Cc1cc(=O)[nH]c2cc3oc4ccccc4c3cc12`: the hERG blockade was 4.54% (inactive).

On to `Clc1ccc2c(N3CCC(CCC4CCN(c5ncnc6cc(Cl)ccc56)CC4)CC3)ncnc2c1`, for which the hERG blockade was -8.41% (inactive).

Take `Nc1ccc(S(=O)(=O)c2ccc(NC(=O)c3cccnc3)cc2)cc1`: the hERG blockade was 12.7% (inactive).

Take `O=C(O)C(=Cc1ccncc1)c1cccc2ccccc12`: the hERG blockade was 0.772% (inactive).

For `COc1cc(NCCC2CCCCN2)c2ncccc2c1` (stereo not drawn), the hERG blockade is 7.01% (inactive).

For the compound `NCCNS(=O)(=O)c1ccc(N)cc1`, the hERG blockade was 2.62% (inactive).

Take `O=CNc1ncn[nH]1`: the hERG blockade is -3.79% (inactive).

With `CC1(c2ccccc2)OC2CC3C4CCC5=CC(=O)C=CC5(C)C4(F)C(O)CC3(C)C2(C(=O)CO)O1` (stereo not drawn), the hERG blockade was 6.41% (inactive).

With `Cc1ccc(N=Nc2c(O)c(S(=O)(=O)O)cc3cc(S(=O)(=O)O)ccc23)c(C)c1`, the hERG blockade is 2.33% (inactive).

For `O=S(=O)(CC(O)C(Cl)(Cl)Cl)NNc1ccccc1` (stereo not drawn), the hERG blockade is -8.3% (inactive).

Consider `CC(C)(C)c1c2c(c(C(C)(C)C)c3c1OCN(Cc1ccccc1)C3)OCN(Cc1ccccc1)C2`, for which the hERG blockade is 23.8% (active).

Turning to `CN(C)C1C(=O)C(C(=O)NCN2CCCC2)=C(O)C2(O)C(=O)C3=C(O)c4c(O)cccc4C(C)(O)C3CC12` (stereo not drawn), the hERG blockade was 5.47% (inactive).

As to `N=C(N)SCc1cc(Cl)cc(Cl)c1O`, the hERG blockade was 12.3% (inactive).

In the case of `O=C(O)c1cc(-c2ccc3cc4c(cc3c2)OCO4)nc2ccccc12`, the hERG blockade is 17.2% (inactive).

As for `O=C1OC2(c3ccc(O)cc3Oc3cc(O)ccc32)c2c1c(-c1ccccc1)c(-c1ccccc1)c(-c1ccccc1)c2-c1ccccc1`, the hERG blockade was -2.77% (inactive).

Turning to `CC(C)CN(CC#N)CC(C)C`, the hERG blockade was 1.01% (inactive).

With `Cc1ccc(C)c(C(=N)c2ccccc2Cc2ccccc2)c1`, the hERG blockade was -12.5% (inactive).

`OCc1ccncc1.OCc1ccncc1.[Cl][Pt]([Cl])([Cl])[Cl]`: the hERG blockade was 1.38% (inactive).

As for `O=P(O)(O)OC1OC(CO)C(O)C(O)C1O` (stereo not drawn), the hERG blockade was -24.6% (active).

As for `C(=NNc1ccccn1)c1cccnc1`, the hERG blockade was 20.3% (active).

As to `CN(C)CCCCN1CCc2c(n(C)c3ccccc23)C1=O`, the hERG blockade is -2.05% (inactive).

For `Cc1ccc(C(O)c2cnc(C)n2Cc2ccccc2)cc1` (stereo not drawn), the hERG blockade is 0.183% (inactive).

With `CC(C)=CCNc1ncnc2nc[nH]c12`, the hERG blockade is -6.5% (inactive).

For the compound `Oc1ccc(CNCc2ccccc2)c2cccnc12`, the hERG blockade is 7.55% (inactive).

Regarding `Cn1c(=O)c2[nH]c(CS(=O)(=O)Cc3nc4c([nH]3)c(=O)n(C)c(=O)n4C)nc2n(C)c1=O`, the hERG blockade was -2.72% (inactive).

Consider `CCOc1ccccc1Nc1ccc(N)cc1S(=O)(=O)O`, for which the hERG blockade is 0.163% (inactive).

In the case of `CC(NC(=O)C1(N)CCCC1)C(=O)O` (stereo not drawn), the hERG blockade is -5.06% (inactive).

Consider `O=S(=O)(O)CCCc1cccc2ccccc12`, for which the hERG blockade was -12.8% (inactive).

Take `c1ccc(SCCc2ccncc2)cc1`: the hERG blockade is 5.61% (inactive).

For the compound `O=C(O)C(Cc1ccc([N+](=O)[O-])cc1)=NO`, the hERG blockade is 0.35% (inactive).

On to `Nc1ncnc2c1ncn2CCCCC(=O)O`, for which the hERG blockade was -16.5% (inactive).

As for `O=C(O)Cc1c[nH]c2ccc(F)cc12`, the hERG blockade was -3.11% (inactive).

For `COc1ccc(-c2cc(C(O)C3CCCCN3)c3ccccc3n2)cc1` (stereo not drawn), the hERG blockade was 72.7% (active).

In the case of `O=c1[nH]c(SCc2c(Cl)c(Cl)c(Cl)c(Cl)c2Cl)nc(=S)[nH]1`, the hERG blockade was -9.32% (inactive).

For the compound `OC(COc1cccc2ccccc12)CN1CCOCC1` (stereo not drawn), the hERG blockade was 2.26% (inactive).

Regarding `Clc1ccccc1NN(Cc1ccccn1)c1ccccc1Cl`, the hERG blockade was 7.97% (inactive).

As to `CN(C)c1ccc(C(C#N)N2CCCN(C(C#N)c3ccc(N(C)C)cc3)C2c2ccc(N(C)C)cc2)cc1` (stereo not drawn), the hERG blockade is 6% (inactive).

Regarding `Cc1ncc(CN=Cc2ccc(Cl)cc2)c(N)n1`, the hERG blockade was 6.55% (inactive).

`c1ccc2sc(SCSc3nc4ccccc4s3)nc2c1`: the hERG blockade was -7.22% (inactive).

For `CC(Br)C(=O)c1ccc2cc(Br)c3ccccc3c2c1` (stereo not drawn), the hERG blockade is 8.72% (inactive).

Take `O=C(O)c1cc(N=Cc2ccccc2O)cc(C(=O)O)c1`: the hERG blockade is -2.64% (inactive).

Consider `NC(CSc1nc2ccccn2c1[N+](=O)[O-])C(=O)O` (stereo not drawn), for which the hERG blockade is -1.31% (inactive).

Consider `O=C1CNCCCN2CCN(CCCNCC(=O)Nc3ccc(cc3)S(=O)(=O)c3ccc(cc3)NC(=O)CNCCCN3CCN(CCCNCC(=O)Nc4ccc(cc4)S(=O)(=O)c4ccc(cc4)N1)CC3)CC2`, for which the hERG blockade is 5.8% (inactive).

As for `C[N+]1(CCN=C=NC2CCCCC2)CCOCC1`, the hERG blockade was 4.24% (inactive).

Regarding `c1ccc2c[n+](Cc3ccnc4ccccc34)ccc2c1`, the hERG blockade is 16.2% (inactive).

`CC(C)C1OC(=O)C=CC=CC=CC=CC=CCC(O)C(C)C(O)CC(O)CC(O)CC(O)CC(O)CC(O)CC(O)C=CC1C` (stereo not drawn): the hERG blockade was 5.61% (inactive).

Consider `CN(C)CCCN1c2ccccc2C(C)(C)c2ccccc21`, for which the hERG blockade is 34.9% (active).
